Screening data as filed in PubChem BioAssay.
Tau fibril FP – qHTS for Inhibitors of Tau Fibril Formation, Fluorescence Polarization | Potency, µM (doses to about 57.7 µM), without a hit: at the top dose activity, negative = inhibition, actives largely listed as inhibitors | AID 1468, 2008 | Microtubule-associated protein tau (Homo sapiens), P10636 | K18 P301L tau heparin fibrillization, Alexa594 FP, 6 h | 280,000 compounds, 0.39% hits; note: potency is the fitted concentration of half-maximal effect; nearly all actives have a fitted effect of over 55% in size
Target sequence (P10636 561-689 P618L limits assumed): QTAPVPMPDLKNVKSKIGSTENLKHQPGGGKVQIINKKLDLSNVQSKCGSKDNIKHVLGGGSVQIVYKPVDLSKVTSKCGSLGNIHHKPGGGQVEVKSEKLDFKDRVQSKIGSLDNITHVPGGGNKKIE
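Read-out: fluorescence polarization of Alexa 594-labeled tau (0.24 uM), 555 nm excitation, 632 nm emission. Mixtures held 15 uM unlabeled K18 P301L, compound and 20 uM heparin, pH 7 acetate buffer, incubated 6 hr at 37 C.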
FBPA coupling cs – qHTS Assay for Inhibitors of Fructose-1,6-bisphosphate Aldolase from Giardia Lamblia: Coupling assay counterscreen. coupling enzyme system counterscreen, AmpLite Red fluorescence. activity change, negative = inhibition, % at 58.2 µM, hits read low. 290,000 compounds, 0.67% hits; in the data active = activity change below about -30%
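Counterscreen of the coupled detection system alone, without aldolase: glyceraldehyde-3-phosphate coupling enzymes plus AmpLite Red readout. Compounds at 57.5 uM final, 10 min RT preincubation, 20 min RT reaction, fluorescence 525/598 nm.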
Tau ThT inhib – qHTS for Inhibitors of Tau Fibril Formation, Thioflavin T Binding; recombinant tau K18 P301L, heparin-induced fibrillization, ThT fluorescence; Potency, µM (titrated, usually from 57.4 µM), for the others: at the highest dose activity, negative = inhibition, usual class: inhibitors; 270,000 compounds, 2.1% hits; AID 1460, 2008; note: potency is the fitted concentration of half-maximal effect; nearly all actives have a fitted effect of over 55% in size
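Tau K18 P301L fragment (15 uM unlabeled plus 0.24 uM Alexa 594-labeled) in 100 mM sodium acetate pH 7 with compound, fibrillization induced by 20 uM heparin for 6 hr at 37 C. Thioflavin T (30 uM) added, fluorescence read after 1 hr (ex 450, em 510 nm).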
Tau fluor cs – Counterscreen qHTS for Inhibitors of Tau Fibril Formation, Fluorescence Polarization | tau K18 P301L Alexa594 fluorescence, heparin fibrillization | Potency, µM (titrated, usually from 57.7 µM), inactives show at the top dose activity change, negative = decrease | 280,000 compounds, 0.93% hits | AID 1463, 2008; note: potency is the fitted concentration of half-maximal effect; nearly all actives have a fitted effect of over 55% in size
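Human tau K18 P301L (15 uM unlabeled, 0.24 uM Alexa 594-labeled) in 100 mM sodium acetate pH 7 with 20 uM heparin, 6 hr at 37 C. ThT 30 uM added, 1 hr ambient; Alexa 594 FP and total fluorescence read at 555/632 nm.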
Sfp PPTase inh – qHTS Assay for Inhibitors of Bacillus subtilis Sfp phosphopantetheinyl transferase (PPTase); 4'-phosphopantetheinyl transferase ffp (Bacillus subtilis), Q9F4F7; Biochemical Sfp PPTase activity, qHTS; Potency, µM, for inactives: largest response in the series, negative = inhibition, most hits filed as inhibitors; 310,000 compounds, 3.5% hits; AID 1490, 2009;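 note: the enzyme is Sfp with the accession as filed and its product quenches rhodamine fluorescence; potency is the fitted concentration of half-maximal effect; 0% = enzyme reaction without inhibitor and -100% = no enzyme wells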
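Reaction rates are the 30-min fluorescence difference (ex 525, em 598 nm) in wells containing 15 nM Sfp, 5 uM rhodamine-CoA and 12.5 uM BHQ-2-YbbR at pH 7.6 with 10 mM MgCl2.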
Active calls of the source: *; [ ] = dose if it differs, or a comment. Only some compounds are listed: those with a hit (about 5.2% of all), similar ones and a draw of the others. Unless noted, calls come from the whole dose curve; as a rule, active = well fitted curve in the direction sought with a large enough effect; inconclusive = small, poorly fitted or top-dose-only effect, or another doubt; inactive = no such curve, though single readings can be large; an effect the other way counts as inactive or inconclusive. Unless noted, % is set by controls: 0 for no effect and ±100 for the full control effect.

Screening CCCC(=O)N/C(N)=N/c1nc(C)c2cc(C)ccc2n1 returned Tau fibril FP -2.6%, FBPA coupling cs -4.7, Tau ThT inhib -17.4%, Tau fluor cs -10.1% and Sfp PPTase inh 15.5%.
Screening CCN(CC)c1ccc(/C=N/NC(=O)Cc2nnc(NC(=O)Nc3ccccc3)s2)cc1 returned Tau fibril FP 6.6%, FBPA coupling cs 5.5, Tau ThT inhib inconclusive, Tau fluor cs 7.08µM*[quencher] and Sfp PPTase inh 14.4%.
`CCCNC(=O)OC[C@@H]1O[C@H](CCO/N=C(\C)CCN2CCc3nc(CC)c(CC)cc3C2)C=C[C@@H]1Oc1ccc(OC)cc1` gave Tau fibril FP 7.2%[11.6 µM], FBPA coupling cs 0.1, Tau ThT inhib -15.9%[11.5 µM], Tau fluor cs -4.7%[11.6 µM] and Sfp PPTase inh -2.8%.
For Cn1cc(P(=S)(N2CCOCC2)N2CCOCC2)cc1P(=O)(N1CCOCC1)N1CCOCC1 the results were Tau fibril FP -4.7%, FBPA coupling cs 0.7, Tau ThT inhib 2.2%, Tau fluor cs 4.5% and Sfp PPTase inh 50.1µM*.
Screening CCOc1ccc(NC(=O)C(c2ccccn2)N(C(=O)CCl)c2ccc(OCC)cc2)cc1 (stereo unspecified) returned Tau fibril FP inconclusive, FBPA coupling cs -16.6, Tau ThT inhib 10µM*, Tau fluor cs inconclusive and Sfp PPTase inh 39.8µM*.
Screening CC1CC(C)CN(CCOc2cccc(Cl)c2Cl)C1 (stereo unspecified) returned Tau fibril FP 2.6%, FBPA coupling cs 3.3, Tau ThT inhib 6.5%, Tau fluor cs 5.1% and Sfp PPTase inh -33.1%.
Screening CC(=O)Oc1cc2c(C(C)=O)coc2c2ccccc12 returned Tau fibril FP -4.7%, FBPA coupling cs -1.4, Tau ThT inhib -6.3%, Tau fluor cs 0.2% and Sfp PPTase inh -1.8%.
`COc1ccc(-c2nnc3n2N=C(c2c(OC)cccc2OC)CS3)c(OC)c1` gave FBPA coupling cs -0.8 and Sfp PPTase inh 3.3%.
For O=C(c1ccco1)n1c(=S)nc2ccccn21 the results were Tau fibril FP inconclusive, FBPA coupling cs -3.8, Tau ThT inhib inconclusive, Tau fluor cs -5.4% and Sfp PPTase inh -20.7%.
`CCCn1c(C)nc2cc(Cl)c(N3CCN(c4nc(-c5ccc(C)cc5)cs4)CC3)cc21` gave FBPA coupling cs -0.2 and Sfp PPTase inh -7.7%.
Screening O=C(N/N=C/c1c[nH]c2ccccc12)c1cccc(Cl)c1 returned FBPA coupling cs 0.2 and Sfp PPTase inh 5.4%.
`O=C(c1ccco1)N1CCC2(CC1)CCN(c1ccncc1)CC2` gave FBPA coupling cs 3.4 and Sfp PPTase inh 14.8%.
Screening CC1CCN(S(=O)(=O)c2ccc3nc(Nc4cccc(C(F)(F)F)c4)ccc3c2)CC1 returned Tau fibril FP 28.2µM*, Tau ThT inhib inconclusive and Tau fluor cs inconclusive.
COc1ccc2nc3cccc(OC)c3nc2c1 was read as Tau fibril FP inconclusive, FBPA coupling cs -39.2*, Tau ThT inhib 15.8µM*, Tau fluor cs -25.7% and Sfp PPTase inh -85.1%.
For Clc1ccc(OCc2nn3c(-c4ccco4)nnc3s2)c(Cl)c1 the results were Tau fibril FP -5.9%, FBPA coupling cs 5.7, Tau ThT inhib -15.5%, Tau fluor cs -13.8% and Sfp PPTase inh 17.8µM*.
For Cc1ccc(-n2c(-c3nn(C)cc3Cl)n[nH]c2=S)cc1 the results were Tau fibril FP 3.1%, FBPA coupling cs 1.3, Tau ThT inhib -6.8%, Tau fluor cs 0.6% and Sfp PPTase inh 12.6µM*.
Screening COC(=O)c1cc(NC(=O)c2c(Cl)cnn2C)cc(C(=O)OC)c1 returned Tau fibril FP -10.2%, FBPA coupling cs 0.3, Tau ThT inhib -0.2%, Tau fluor cs 1.7% and Sfp PPTase inh 11.1%.
Cc1ccccc1NC(=O)CSCC(=O)Nc1ccccc1C was read as Tau fibril FP 3.9%, FBPA coupling cs -1.3, Tau ThT inhib -9.4%, Tau fluor cs -3.9% and Sfp PPTase inh 2.3%.
`CSc1cccc(NC(=O)/C=C/c2ccco2)c1` gave Tau fibril FP -15.4%, FBPA coupling cs -5.9, Tau ThT inhib inconclusive, Tau fluor cs -18.9% and Sfp PPTase inh 56.2µM*.
For CCCCNc1cc(NC(C)=O)cc2cc(OC)c(OC)cc12 the results were Tau fibril FP -11.2%, FBPA coupling cs -44.1*, Tau ThT inhib -19.5%, Tau fluor cs -13.5% and Sfp PPTase inh 1.2%.
Cc1ccc(-c2nnc(Nc3ccc(O)cc3)c3ccccc23)cc1S(=O)(=O)NCC1CCCO1 (stereo unspecified) was read as Tau fibril FP 16.3%, Tau ThT inhib -10.7% and Tau fluor cs inconclusive.
O=C1CCCC2=C1C(c1ccc(O)cc1)c1c(ccc3ccccc13)N2 (stereo unspecified) was read as Tau fibril FP 10.5%, FBPA coupling cs -0.1, Tau ThT inhib inconclusive, Tau fluor cs inconclusive and Sfp PPTase inh 50.1µM*.
Screening COc1ccccc1[C@H]1C(c2ccccc2)=NN(c2ccccc2)[C@@H]1CO returned Tau fibril FP 15.5%[81.3 µM], FBPA coupling cs -3.1, Tau ThT inhib inconclusive, Tau fluor cs 31.6µM*[quencher] and Sfp PPTase inh 31.6%.
CSc1nnc2n(C3CCCCC3)c(=O)c3c4c(sc3n12)CCCC4 was read as Tau fibril FP 4.1%, FBPA coupling cs 0.2, Tau ThT inhib -1.2%, Tau fluor cs -2.0% and Sfp PPTase inh 6.5%.
Screening O=C1c2cccc3cccc(c23)C(=O)N1CCN1CCN(CC(O)COc2ccc3ccccc3c2)CC1 (stereo unspecified) returned Tau fibril FP -5.3%, FBPA coupling cs 3.9, Tau ThT inhib inconclusive, Tau fluor cs -27.3% and Sfp PPTase inh 25.1µM*.
Screening O=C(Nc1cccc(Cl)c1)c1cc(N=Nc2ccc([N+](=O)[O-])cc2Cl)ccc1O returned Tau fibril FP 8.91µM*, FBPA coupling cs 3.3, Tau ThT inhib 0.891µM*, Tau fluor cs 1.12µM*[quencher] and Sfp PPTase inh -24.2%.
`N#CC1=C(N)Oc2c(oc(CO)cc2=O)C1c1ccsc1` (stereo unspecified) gave Tau fibril FP -8.8%, FBPA coupling cs -15.3, Tau ThT inhib -16.3%, Tau fluor cs -7.1% and Sfp PPTase inh 50.1µM*.
CCNc1ncc2nc(-c3ccccc3)c(=O)n(CCC#N)c2n1 was read as FBPA coupling cs 2.6 and Sfp PPTase inh 24.3%.
For CCc1ccccc1NC(=O)CCn1cccn1 the results were Tau fibril FP 1.5%, Tau ThT inhib -4.6% and Tau fluor cs -4.4%.
